By inhibition is commonly meant the drop in the measured response relative to a control, in per cent.

Where “and” joins values, the source holds several entries; their conditions need not be identical. Equal values may be shown once.
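Note: reported values are mean inhibition of ARK5 (NUAK1), from the GSK PKIS screen.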

The test concerns the target T1, NUAK family SNF1-like kinase 1 (Homo sapiens) (UniProt O60285).
T1 sequence (whole entry): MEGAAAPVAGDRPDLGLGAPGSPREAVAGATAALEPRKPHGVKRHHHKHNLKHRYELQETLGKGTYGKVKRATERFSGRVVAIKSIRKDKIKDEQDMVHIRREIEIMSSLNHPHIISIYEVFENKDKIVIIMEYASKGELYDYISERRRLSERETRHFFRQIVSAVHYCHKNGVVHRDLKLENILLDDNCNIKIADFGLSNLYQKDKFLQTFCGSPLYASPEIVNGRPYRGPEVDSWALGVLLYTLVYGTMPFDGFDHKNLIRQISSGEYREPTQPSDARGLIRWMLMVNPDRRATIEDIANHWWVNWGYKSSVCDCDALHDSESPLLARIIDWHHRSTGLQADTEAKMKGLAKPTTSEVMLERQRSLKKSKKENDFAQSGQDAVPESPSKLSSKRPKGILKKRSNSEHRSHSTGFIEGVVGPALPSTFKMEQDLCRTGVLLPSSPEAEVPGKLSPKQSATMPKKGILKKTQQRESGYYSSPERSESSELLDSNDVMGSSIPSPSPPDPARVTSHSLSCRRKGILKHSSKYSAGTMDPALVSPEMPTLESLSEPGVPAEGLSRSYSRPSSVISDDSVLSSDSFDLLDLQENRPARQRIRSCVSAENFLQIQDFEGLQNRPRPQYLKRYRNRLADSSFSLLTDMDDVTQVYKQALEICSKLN
Particulars: at 0.1 µM.
Consider `COc1cccc(-n2ncc3c(N/N=C/c4ccc(C(=O)NCCN(C)C)cc4)ncnc32)c1`, for which the inhibition turned out to be 43.9%. Consider `CS(=O)(=O)Nc1ccc(-c2cc(-c3ccccc3)cc(C(N)=O)c2N)cc1`, for which the inhibition is -2.25%. In the case of `CCn1c(-c2nonc2N)nc2cncc(C(=O)NCCNC)c21` it was -0.78%; in that of `NS(=O)(=O)c1ccc(N/N=C2\C(=O)Nc3cccc(CCc4ccncc4)c32)cc1`, 47.4%; in that of `CCOc1ccc2c(-c3ccnc(Nc4cc(OC)cc(C(F)(F)F)c4)n3)cnn2n1`, 4.52%. The result for `Cc1ccc(-c2cc3c(NC(=O)C4CC4)ncnc3o2)cc1` reads 2.09%; that for `COc1cc2c(cc1Nc1nc(Nc3cccc(F)c3C(N)=O)c3cc[nH]c3n1)N(C(=O)CN1CCN(C(C)C)CC1)CC2`, 1.37%; that for `Nc1ncnc2occ(-c3ccc(NC(=O)Nc4cc(C(F)(F)F)ccc4F)cc3)c12`, 5.01% and 0.14%. The result for `CN1CCN(Cc2ccc(-c3cc4ncnc(Nc5ccc(OCc6cccc(F)c6)c(Cl)c5)c4s3)o2)CC1` reads 0.69% and 0.76%; that for `NC(=O)c1ccc2c(-c3ccnc(NCCCO)n3)c(-c3ccc(F)cc3)nn2c1`, 2.9%; that for `CN1CCC(n2cnc(-c3ccc(F)cc3)c2-c2ccnc(NCCO)n2)CC1`, 1.51%. Consider `O=C(O[C@H]1CN[C@H](C#Cc2cc3ncnc(Nc4ccc5c(cnn5Cc5ccccc5)c4)c3s2)C1)N1CCOCC1`, for which the inhibition was 3.37%. `Cc1c2ccc(N(C)c3ccnc(Nc4cccc(S(N)(=O)=O)c4)n3)cc2nn1C`: the inhibition came out at 10.9%.

Turning to `CNC(=O)c1cncc(/C=C/c2ccccc2C)c1`, the inhibition stood at 2.2%.

With `COc1ccc(Nc2ncc(-c3ccccc3)o2)cc1OC`, the inhibition came out at 18.2%. The result for `CS(=O)(=O)CCNCc1ccc(-c2ccc3ncnc(Nc4ccc(OCc5ccccc5)cc4)c3c2)o1` reads -0.27%.

With `CCCNc1cccc(-n2ncc3c(N/N=C/c4ccncc4)ncnc32)c1`, the inhibition was found to be 5.36%. Consider `COc1c(C(N)=O)cc(-c2ccc(Cl)cc2)cc1-c1ccc(S(N)(=O)=O)cc1`, for which the inhibition came out at 0.82%.

For the molecule `COc1cccc(Nc2nccc(-c3cnn4ncccc34)n2)c1`, the inhibition worked out at 52.8%. Consider `CN(c1ccc(NC(=O)NCCN2CCOCC2)cc1)c1ccnc(Nc2ccc(CS(C)(=O)=O)cc2)n1`, for which the inhibition was found to be 8.2%. The result for `COc1ccc(-c2nn3ncccc3c2-c2ccnc(Nc3ccc(F)c(F)c3)n2)cc1` reads 3.92%; that for `COc1cc(N2CCN(C(C)C)CC2)ccc1Nc1nc(Nc2cccc(F)c2C(=O)O)c2cc[nH]c2n1`, 5.3%. With `CC(C)c1ccc(-c2cc(-c3c[nH]nc3-c3ccccn3)ccn2)cc1`, the inhibition is -1.39%.

As for `CS(=O)(=O)Nc1ccc(-c2ccc3c(NC(=O)C4CC4)n[nH]c3c2)cc1`, the inhibition is -6.19%. Take `Cn1c(-c2nonc2N)nc2cnccc21`: the inhibition was found to be 0.78%. `CS(=O)(=O)CCNCc1ccoc1-c1ccc2ncnc(Nc3ccc(OCc4ccccc4)cc3)c2c1`: the inhibition is 2.3%.

Regarding `O=C(O[C@H]1CN[C@H](C#Cc2cc3ncnc(Nc4ccc5c(ccn5Cc5cc(F)ccc5F)c4)c3s2)C1)N1CCOCC1`, the inhibition was determined as 1.19%.

Regarding `Nc1nccc(-c2c(-c3ccc(F)cc3)ncn2C2CCNCC2)n1`, the inhibition was 3.5% and 3.71%. On to `COC(=O)Nc1nc2cc(Oc3ccc(NC(=O)Nc4ccccc4)cc3)ccc2[nH]1`, for which the inhibition was -0.53%. In the case of `CNC(=O)c1ncccc1Nc1nc(Nc2cc3c(cc2OC)CCCN3C(=O)CN(C)C)nc2[nH]ccc12` it was 5.36%. On to `O=C(Nc1n[nH]c2nnc(-c3cccnc3)cc12)C1CC1`, for which the inhibition worked out at 1.34%.

The values above are taken from ChEMBL document CHEMBL1961873, “Compounds: GSK PKIS; Assays: Nanosyn kinase panel” (2012).
